Experimental findings from ChEMBL document CHEMBL4808148, “HDAC6 screening dataset using tau-based substrate in an enzymatic assay yields selective inhibitors and activators” (2021) are described below.

For orientation: inhibition means the relative decrease from the control value, in per cent.

In test [1] the target is T1, Protein deacetylase HDAC6 (Homo sapiens) (UniProt Q9UBN7).
T1 sequence (whole entry): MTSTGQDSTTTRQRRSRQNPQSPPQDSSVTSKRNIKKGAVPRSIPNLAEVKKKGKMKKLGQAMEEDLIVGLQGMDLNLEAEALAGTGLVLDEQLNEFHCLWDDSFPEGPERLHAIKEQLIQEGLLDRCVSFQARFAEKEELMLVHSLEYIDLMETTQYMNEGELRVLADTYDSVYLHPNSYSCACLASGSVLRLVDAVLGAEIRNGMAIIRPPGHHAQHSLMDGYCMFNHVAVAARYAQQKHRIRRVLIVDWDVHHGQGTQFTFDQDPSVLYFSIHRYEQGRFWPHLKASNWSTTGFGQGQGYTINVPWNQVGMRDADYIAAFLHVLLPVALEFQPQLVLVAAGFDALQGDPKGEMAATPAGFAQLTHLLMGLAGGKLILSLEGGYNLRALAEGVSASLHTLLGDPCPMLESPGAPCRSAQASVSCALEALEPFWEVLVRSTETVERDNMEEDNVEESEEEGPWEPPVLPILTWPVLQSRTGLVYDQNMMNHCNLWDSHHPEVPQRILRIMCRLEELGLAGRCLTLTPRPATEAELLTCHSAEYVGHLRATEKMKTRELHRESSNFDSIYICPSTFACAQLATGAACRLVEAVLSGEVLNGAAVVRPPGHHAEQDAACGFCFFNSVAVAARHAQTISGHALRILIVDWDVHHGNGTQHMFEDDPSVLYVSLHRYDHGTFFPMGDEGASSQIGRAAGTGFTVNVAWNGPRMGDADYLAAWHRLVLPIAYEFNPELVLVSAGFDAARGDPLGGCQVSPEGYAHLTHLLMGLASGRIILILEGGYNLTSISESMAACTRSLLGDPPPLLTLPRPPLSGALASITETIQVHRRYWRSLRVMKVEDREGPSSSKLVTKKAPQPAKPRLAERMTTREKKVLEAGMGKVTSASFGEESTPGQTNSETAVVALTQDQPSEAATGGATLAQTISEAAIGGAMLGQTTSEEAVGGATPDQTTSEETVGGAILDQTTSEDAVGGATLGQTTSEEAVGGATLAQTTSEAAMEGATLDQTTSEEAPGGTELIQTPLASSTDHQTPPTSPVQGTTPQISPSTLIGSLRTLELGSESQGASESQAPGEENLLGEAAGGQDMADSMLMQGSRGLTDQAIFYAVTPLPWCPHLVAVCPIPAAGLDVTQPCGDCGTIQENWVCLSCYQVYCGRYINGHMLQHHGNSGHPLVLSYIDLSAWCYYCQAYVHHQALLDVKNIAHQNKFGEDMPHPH
As to conditions: at 10 µM.

The target of test [2] is Protein deacetylase HDAC6 (Homo sapiens) (UniProt Q9UBN7). As to conditions: at 10 µM. The source holds these as a separate data set.

Hit rate of the full screen: of about 5,600 compounds, about 390 (7%) showed an effect of 50% or more. Shown is part of a subset that was picked to be rich in strong results. Residues, ends and D or L forms follow the SMILES beside them.

`CC(=O)Oc1c(C)cccc1C(=O)O`: the inhibition in test [1] came to 17%.
Still for that read-out and setting: next, `CC1(C)OC(=O)C(OCC2CC2)=C1c1ccc(S(C)(=O)=O)cc1`: -6.89%; `Cc1cc(C)cc(NC(=O)Cc2ccc(OC(C)(C)C(=O)O)cc2)c1`: -3.44%.
Same read-out and setting: next, `Cc1cccc(NC(=O)N[C@@H]2N=C(c3ccccc3)c3ccccc3N(C)C2=O)c1`: 10.7%.
The same measure, in the same setting: next, `CC(C)c1cc(C(C)C)c(-c2csc(N(CCN(C)C)Cc3cccnc3)n2)c(C(C)C)c1`: 1.94%.
On to `COc1ccc2nc3ccc(Cl)cc3c(SCCCN)c2c1`, for which the inhibition in test [1] is 31.8%.
Still for that read-out and setting: next, `O=C1c2ccccc2-c2c(NCCc3ccccc3)c(=O)[nH]c3cccc1c23`: 14.4%; `CC(C)(C)c1ccc(-c2nc3ccccc3[nH]2)cc1`: 105%; `C=CCN1CC[C@]23c4c5ccc(O)c4O[C@H]2[C@@H](OCCOCCOCCOCCOCCOCCOCCOC)CC[C@@]3(O)[C@H]1C5`: 3.73%.
The same measure, in the same setting: as for `COc1ccc(S(=O)(=O)N2CCCN(S(=O)(=O)c3ccc(OC)c(OC)c3)CC2)cc1OC`, the figure is 5.48%; as for `O=C(N[C@H]1CN2CCC1CC2)c1c[nH]c2ccsc2c1=O`, 10.3%.
Same read-out and setting: as for `CC(C)(C)NCC(O)c1cc(Cl)c(N)c(C(F)(F)F)c1` (stereo unspecified), the figure is 16.6%.
Turning to `CCC[C@H](N[C@@H](C)C(=O)N1[C@H](C(=O)O)C[C@@H]2CCCC[C@@H]21)C(=O)O`, the inhibition in test [1] is -9.35%.
On the same count and under the same terms, as for `CC[C@H]1[C@@H](O)[C@@H]2[C@H](CC[C@]3(C)[C@@H]([C@H](C)CCOS(=O)(=O)O)CC[C@@H]23)[C@@]2(C)CC[C@@H](O)C[C@@H]12`, the figure is -1.78%; as for `O=C(c1cn(Cc2cncn2Cc2ccc(Br)cc2)cc1-c1cccc2ccccc12)N1CCOCC1`, -6.62%.
Still for that read-out and setting: as for `C[N+]1(CC2CC2)[C@@H]2C[C@@H](OC(=O)[C@H](CO)c3ccccc3)C[C@H]1[C@@H]1O[C@@H]12` (stereo partly specified), the figure is -9.14%; as for `COC(=O)N[C@@H](C)CNc1nccc(-c2cn(C(C)C)nc2-c2cc(Cl)cc(NS(C)(=O)=O)c2F)n1`, -2.53%; as for `O/N=C/c1cc[n+](COC[n+]2ccc(/C=N/O)cc2)cc1`, -4.53%.
TOCOFERSOLAN, CHEMBL2108106: the inhibition in test [2] is 6.6%.
Consider `Cc1cc(OCc2nc(-c3ccccc3Cl)cs2)ccc1OCC(=O)O`, for which, in test [1], the inhibition is 33.8%.
On the same count and under the same terms, as for `CC(C)CC(NC(=O)C1CCCN1)C(=O)NCC(N)=O` (stereo not drawn) (H-Pro-Leu-Gly-NH2; configuration not given here), the figure is 40.6%.
The same measure, in the same setting: as for `CC(C)Oc1ccc(-c2cnc3c(-c4ccnc5ccccc45)cnn3c2)cc1`, the figure is -2.96%.
Still for that read-out and setting: next, `CN(C)CCN1C(=O)c2cccc3cc(NC(N)=O)cc(c23)C1=O`: -8.72%; `COc1ccn2ncc(-c3nc4[nH]nc(NC(=O)c5ccc(F)cc5)c4cc3F)c2c1`: 1.3%.
Regarding `Cc1ccc(NCCCc2ccccc2)c(N)c1`, the inhibition in test [1] amounted to 78.2%.
Still for that read-out and setting: as for `Cc1ccc([N+](=O)[O-])cc1O`, the figure is 25.1%.
As to `CN1C[C@@H]2CN(c3ccc(-c4ccccc4)nn3)C[C@@H]2C1`, the inhibition in test [1] was 10.2%.
Still for that read-out and setting: as for `CCn1cnc(C(=O)NC)c1C(=O)NC`, the figure is -8.83%.
The same measure, in the same setting: as for `CC[n+]1c(-c2ccccc2)c2cc(N)ccc2c2ccc(N)cc21`, the figure is 2.78%.
On the same count and under the same terms, next, `N#CC[C@@H](C1CCCC1)n1cc(-c2ncnc3[nH]ccc23)cn1`: -2.44%; `Nc1nc(OCc2cc(Br)cs2)c2[nH]cnc2n1`: 65.4%.
In the case of `O=C(O)[C@@H](c1ccc(OCc2ccc3ccccc3n2)cc1)C1CCCC1`, the inhibition in test [1] was determined as 93.6%.
On the same count and under the same terms, as for `C[C@@H]1CC2C3CCC4=CC(=O)C=C[C@]4(C)[C@@]3(F)[C@@H](O)C[C@]2(C)[C@H]1C(=O)CO` (stereo partly specified), the figure is 6.55%; as for `CN1CCN(c2cccc3[nH]c(=O)oc23)CC1`, 26.1%; as for `Cc1ccc(NC2=NCCN2)c(Cl)c1`, 7.22%.
For `O=C(CO)[C@@H](O)[C@@H](O)[C@H](O)CO`, the inhibition in test [1] was determined as 3.04%.
Same read-out and setting: next, `CCC1=C[C@@H]2CN3CCc4c([nH]c5ccccc45)[C@@](C(=O)OC)(C2)[C@@H]13`: 2.61%; `Cn1c(/C=C/C(=O)NO)ccc1/C=C/C(=O)c1cccc(F)c1`: 98.6%; `COC(=O)c1cc2c(C(F)(F)F)cc(-c3ccccc3)cc2n1O`: 16.7%.
The same measure, in the same setting: as for `Cc1cc(C)c(NC(=O)N(Cc2ccc3c(c2)Cc2ccccc2-3)C2CCCCCC2)c(C)c1`, the figure is 0.9%; as for `CC(C)(C)C(=O)OCC(=O)[C@H]1CC[C@H]2[C@@H]3CCC4=CC(=O)CC[C@]4(C)[C@H]3CC[C@]12C`, 23.8%.
